# JMJD2A Tudor inh – qHTS Assay for Inhibitors of JMJD2A-Tudor Domain; Lysine-specific demethylase 4A (Homo sapiens), O75164; AlphaScreen JMJD2A-Tudor / H3K4me3 peptide binding; Potency, µM (highest dose often 114 µM), most hits filed as inhibitors; actives 4.4% (n = 390,000); AID 504339, 2011; note: nearly all actives have a fitted effect of over 50% in size
# BAZ2B inh – qHTS Assay for Inhibitors of BAZ2B. Bromodomain adjacent to zinc finger domain protein 2B (Homo sapiens), Q9UIF8. AlphaScreen BAZ2B-H3K14Ac peptide displacement. Potency, µM (top dose mostly 114 µM), most hits filed as inhibitors. actives 4.4% (n = 360,000). AID 504333, 2011; note: nearly all actives have a fitted effect of over 60% in size
#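 BAZ2B (50 nM) with biotin-H3(5-23)K14Ac peptide (50 nM) in PBS pH 7.4, 0.01% Tween-20, preformed 30 min, then compound 30 min at room temperature; top concentration 110uM. AlphaScreen streptavidin donor/nickel chelate acceptor beads (10 ug/mL final), 20 min dark, signal read.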
# Sfp inh – qHTS Assay for Inhibitors of Bacillus subtilis Sfp phosphopantetheinyl transferase (PPTase); actives 3.5% (n = 310,000); 4'-phosphopantetheinyl transferase ffp (Bacillus subtilis), Q9F4F7; Biochemical Sfp PPTase activity, qHTS; Potency, µM, most hits filed as inhibitors;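 note: the enzyme is Sfp with the accession as filed and its product quenches rhodamine fluorescence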
#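 Step 1, compound plus 15 nM Sfp-PPTase, 15 min, room temperature. Step 2, add rhodamine-CoA (5 uM) and BHQ-2-YbbR (12.5 uM). Step 3, read 525/598 nm fluorescence at 0 and 30 min.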
# HP1b binding inh – HTS for Inhibitors of HP1-beta Chromodomain Interactions with Methylated Histone Tails; AlphaScreen HP1-beta / biotin-H3K9me3 peptide binding; Potency, µM (top dose mostly 114 µM), hits mostly inhibitors; actives 0.56% (n = 390,000); AID 540317, 2011; note: nearly all actives have a fitted effect of over 70% in size
#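 AlphaScreen: HP1-beta (50 nM) preformed 30 min with biotin-H3(1-18)K9me3 peptide (50 nM) in PBS pH 7.4, 0.01% Tween-20. Compound added for 30 min at RT, then streptavidin donor/nickel chelate acceptor beads (10 ug/mL) for 30 min.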
# PLK1 PBD block – qHTS for Inhibitors of PLK1-PDB (polo-like kinase 1 - polo-box domain): Primary Screen | Serine/threonine-protein kinase PLK1 (Homo sapiens), P53350 | Plk1 PBD binding of FITC phosphopeptide, fluorescence polarization | Potency, µM, most hits filed as inhibitors | actives 2.8% (n = 360,000) | AID 720504, 2013; note: series mostly up to about 57 µM; nearly all actives have a fitted effect of over 65% in size
# G9a block – qHTS Assay for Inhibitors of Histone Lysine Methyltransferase G9a. Histone-lysine N-methyltransferase EHMT2 (Homo sapiens), Q96KQ7. G9a H3K9 monomethylation, AlphaScreen, 2 h. Potency, µM (titrated, usually from 102 µM), usual class: inhibitors. actives 8.8% (n = 350,000); note: nearly all actives have a fitted effect of over 75% in size
#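 Step 1: enzyme (final 20 nM) with compound, 15 min RT. Step 2: substrate peptide 500 nM and SAM 20 uM, 2 h RT. Step 3: anti-H3K9me1 antibody and AlphaScreen beads, 10 min, then plate read.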
# A number is an active result; . = inactive; ? = inconclusive; / = no result given; [ ] = another dose, or the depositor's remark. An excerpt weighted towards active compounds, which were near 12% of everything screened. Calls come from the whole dose curve; as a rule, active = well fitted curve in the direction sought with a large enough effect; inconclusive = small, poorly fitted or top-dose-only effect, or another doubt; inactive = no such curve, though single readings can be large; an effect the other way counts as inactive or inconclusive.
SMILES,JMJD2A Tudor inh,BAZ2B inh,Sfp inh,HP1b binding inh,PLK1 PBD block,G9a block
Nc1ccccc1SSc1ccccc1N,32µM,45µM,3.5µM,?,0.6µM,1.6µM
CC(C)C[C@H](NC(=O)CNC(=O)[C@H](C)NC(=O)[C@H](CC(C)C)NC(=O)[C@H](CCCNC(=N)N)NC(=O)[C@H](Cc1cnc[nH]1)NC(=O)[C@@H](NC(=O)[C@@H](N)C(C)C)[C@@H](C)O)C(=O)N[C@@H](CC(C)C)C(=O)N[C@@H](CO)C(=O)N[C@@H](CCCNC(=N)N)C(=O)N[C@@H](CO)C(=O)NCC(=O)NCC(=O)N[C@H](C(=O)N[C@H](C(=O)N[C@@H](CCCCN)C(=O)N[C@@H](CC(N)=O)C(=O)N[C@@H](CC(N)=O)C(=O)N[C@@H](Cc1ccccc1)C(=O)N[C@H](C(=O)N1CCC[C@H]1C(=O)N[C@H](C(=O)N[C@@H](CC(N)=O)C(=O)N[C@H](C(=O)NCC(=O)N[C@@H](CO)C(=O)N[C@@H](CCCCN)C(=O)N[C@@H](C)C(=O)N[C@@H](Cc1ccccc1)C(N)=O)C(C)C)[C@@H](C)O)C(C)C)C(C)C)C(C)C,/,/,.,/,/,/
CCOc1cc(/C=N/N=C(N)N)ccc1OCc1ccc(Cl)cc1,?,?,20µM,.,.,?
CC(C)(CNS(=O)(=O)c1cccs1)N1CCOCC1,.,/,/,.,.,/
Cc1nnc(SCC(=O)Nc2nccs2)n(N)c1=O,.,.,.,.,.,.
COc1ccc(-c2n[nH]c(=S)n2/N=C/C=C\c2ccccc2OC)cc1,89µM,.,.,.,.,?
Cc1nn(CCC(=O)N2CCN(c3ccccc3F)CC2)c(C)c1S(=O)(=O)N1CCCC1,.,.,/,.,/,.
CC(C)CNC(=O)[C@H](Cc1ccccc1)NC(=O)c1cccs1,.,.,.,.,.,.
O=S(=O)(Cc1noc(-c2ccc(Cl)cc2)n1)Cc1ccco1,.,?,4µM,.,.,/
CN(C)c1ccc(S(=O)(=O)NCC(=O)NCCC2=CCCCC2)cc1[N+](=O)[O-],.,.,/,.,.,.
COCCCNC(=O)C(Cc1ccccc1)NS(=O)(=O)c1ccc2c(c1)c(=O)n(C)c(=O)n2C (centres undefined),.,.,.,.,.,.[12.7 µM]
CCOc1ccc(NC(=O)c2cc3c(n(-c4ccc(OC)cc4)c2=O)CC(C)(C)CC3=O)cc1,.,?,/,.,/,.
CCOc1ccc(Nc2nc(N)c(C(=O)c3ccccc3Cl)s2)cc1,45µM,?,/,?,/,.
[O-]C1=N/[N+](=C/c2ccccc2)CC1,.,.,.,.,.,14.1µM
CSc1ncccc1C(=O)OCC(=O)Nc1ccc(N2CCOCC2)cc1,.,/,/,.,.,/
CCC(C)(C)NC(=O)C(c1ccc(F)cc1)N(CCOC)C(=O)CCC(=O)Nc1nccs1 (centres undefined),.,.,.,.,.,.
NC(N)=N/N=C/c1ccc(OCc2ccccc2Cl)cc1,?,.,50µM,.,.,.
CCC1(c2ccc(F)cc2)NC(=O)N(CC(=O)Nc2ccc(C(N)=O)cc2)C1=O (centres undefined),.,.,.,.,.,.
Cc1cc2c(ncn2C)c(NS(=O)(=O)c2cc(Cl)ccc2Cl)c1C,.,.,.,.,.,8.9µM
Cc1cccc(N2CCN(C(=O)Cn3sc4nc(C)cc(C)c4c3=O)CC2C)c1 (centres undefined),3.16µM,?,3.55µM,8.91µM,1.68µM,1.26µM
CC1Cc2ccccc2N1C(=O)CSc1ncc(-c2ccc(F)cc2)n1C (centres undefined),56µM,28µM,.,?,.,?
CCOc1ccc(OCCOCCn2ccnc2)cc1,8.9µM,79µM,.,?,.,?
C[C@@H]1CN([C@H](C)CO)C(=O)CCCn2nncc2CO[C@H]1CN(C)C(=O)Nc1cccc2ccccc12,/,/,/,/,.,/
O=C1C=CC(=O)N1c1ccc(Sc2ccc([N+](=O)[O-])cc2)cc1,/,?,8.9µM,/,/,8.9µM
CCOC(=O)N1CCN(C(=O)CN2C(=O)NC(c3ccccc3)(c3ccccc3)C2=O)CC1,.,.,.,.,.,.
O=C(Nc1ncc2c(n1)-c1ccccc1CC2)c1ccc(Cl)cc1,?,.,.,.,.,.[0.0925 µM]
CCOC(=O)C1=C(C)N=c2s/c(=C/c3cccc([N+](=O)[O-])c3O)c(=O)n2C1c1ccccc1 (centres undefined),28.2µM,7.08µM,50.1µM,14.1µM,18.9µM,2µM
Cc1ccc(/C=N/NC(=O)c2ccccc2OCc2cccc(Br)c2)o1,.,.,.,?,.,25.1µM
Cc1cc(C(=O)COC(=O)c2n[nH]c3ccccc23)c(C)n1C,63µM,?,.,.,.,?
